This is a sample that favours compounds with a hit; in the whole collection about 8.1% have one here.
MCF10A rereplic: inducers of DNA re-replication in MCF 10A breast cells; MCF 10A DNA re-replication, Hoechst nuclear intensity, 48 h; Potency, µM (top dose mostly 46.1 µM), most hits filed as activators; 350,000 compounds, 2.9% hits; AID 624296; also: nearly all actives have a fitted effect of over 50% in size
KB-3-1 tox: kills parental KB-3-1 adenocarcinoma cells. 400,000 compounds, 1.4% hits. Potency, µM (doses to about 46.1 µM), usual class: cytotoxic. KB-3-1 viability, CellTiter-Glo ATP luminescence, 72 h; also: nearly all actives have a fitted effect of over 60% in size
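Parental KB-3-1 viability, qHTS format: 72 h compound exposure, 37 °C; CellTiter-Glo; media-only wells and DMSO plates as controls; concentration-effect fits on corrected data.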
SW480 rereplic: DNA re-replication induction in SW480 cells | SW480 DNA re-replication, Hoechst DNA content imaging, 48 h | Potency, µM (titrated, usually from 46.1 µM), most hits filed as activators | 340,000 compounds, 1.8% hits | AID 624297; also: nearly all actives have a fitted effect of over 55% in size
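Image-based DNA-content assay: after two days of treatment, nuclei were labelled with the DNA dye Hoechst and imaged, and hits were compounds raising the count of nuclei showing high fluorescence intensity.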
ELG1 DNA repair: ELG1-dependent DNA repair inhibition; HEK293T ELG1-luciferase reporter, luminescence, 16 h; DNA damage induced by 5-fluorouridine; Potency, µM (highest dose often 46.1 µM), actives largely listed as inhibitors; 330,000 compounds, 2.3% hits; AID 504467; also: nearly all actives have a fitted effect of over 55% in size
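Quantitative HTS, concentration-response format. 2,000 cells/well co-treated with 5-fluorouridine and compound, 16 hr in 5% CO2 at 37 °C; ONE-Glo luminescence read after 30 min.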
KB-V1 MDR tox: KB-V1 MDR subline cytotoxicity; 400,000 compounds, 3.4% hits; Potency, µM (titrated, usually from 46.1 µM), hits mostly cytotoxic; KB-V1 MDR cells viability, CellTiter-Glo, 72 h; also: nearly all actives have a fitted effect of over 60% in size
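KB-V1, DMEM (no phenol red) + 10% FBS; cpd pin-transferred, titration series; 72 h, 37 degrees C; CellTiter-Glo, luminescence. Data normalized, curve-fit.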
Numbers stand for hits; n = inactive; u = inconclusive; x = no result shown; [ ] = remark or other dose. Calls follow the shape of the dose curve; as a rule, active = well fitted curve in the direction sought with a large enough effect; inconclusive = small, poorly fitted or top-dose-only effect, or another doubt; inactive = no such curve, though single readings can be large; an effect the other way counts as inactive or inconclusive.

SMILES	MCF10A rereplic	KB-3-1 tox	SW480 rereplic	ELG1 DNA repair	KB-V1 MDR tox
CC(C)(C)c1ccc(C(=O)Nc2cccc([N+](=O)[O-])c2)cc1	u	u	n	u	12µM
COc1ccc(Cl)cc1NC(=O)c1cc(=O)c2cc(C)cc(C)c2o1	x	n	x	x	u
CCn1c(SCC(=O)N2CCC(C)CC2)nc2c(c1=O)SC(C)C2 (configuration not stated)	n	n	n	n	n
CCc1nc2oc3ccccc3c(=O)c2c(=O)n1-c1ccc(C)cc1	n	n	n	u	n
COC(=O)C1(NC(=O)CNC(=O)OCc2ccccc2)CCCC1	n	n	n	x	n
c1nc(NCc2ccc3c(c2)OCO3)c2cc(-c3ccc4c(c3)OCCO4)ccc2n1	9.2µM	n	n[9.22 µM]	n	n
O=[N+]([O-])c1cnc(Sc2ccncn2)s1	n	18.4µM	u	u	u
O=C(NCCCc1ccccc1)C1CCN(c2nnc(-n3cccc3)s2)CC1	n	u	n	n	u
CN(C)c1cc[n+](CC(=O)Nc2ccc(OC(F)F)cc2)cc1	n	4.1µM	n	n	n
CCOC(=O)/C=C/C(=O)Nc1ccc(-c2nnc3n2CCCCC3)cc1	u	n	n	n	n
O=C(NCCc1ccccc1)C(=O)NCC(c1cccnc1)N1CCN(c2ccccc2F)CC1 (configuration not stated)	x	n	x	x	n
S=C1SCN(Cc2ccco2)CN1Cc1ccco1	u	n	13µM	u	n
CC(C)(O)C#Cc1ccc(C(=O)N2CCC(C(N)=O)(N3CCCCC3)CC2)o1	n	n	n	n	n
COc1cc(-c2noc(-c3ccc(NCCc4ccccc4)c([N+](=O)[O-])c3)n2)cc(OC)c1OC	x	n	x	x	u
COc1cc(NC(=O)COc2ccc(F)cc2)nc(OC)n1	u	n	20.6µM	n	n
COc1cc2cc(C#N)c(SCC(=O)N3CCOCC3)nc2cc1OC	n	n	n	n	n
COc1ccccc1NC(=O)COc1ccccc1	u	n	u	u	n
COc1ccc(C2CCCCC2SCC(=O)O)cc1OC (configuration not stated)	x	n	x	x	n
Cc1cc2c3c(c1C)C(=O)C(=O)N3C(C)(C)CC2C (configuration not stated)	n	n	n	n	n
Cc1ccc(C)c(N2CCN(C(=O)C3CCN(c4nnc(N5CCCC5=O)s4)CC3)CC2)c1	n	u	n	15µM	n
Cc1nn(-c2ccc(F)cc2)c(Cl)c1/C=C/C(=O)OCC(=O)Nc1ccc(F)cc1F	14.6µM	n	n	n	n
COc1cccc(/C=N/NC(=O)c2cc3c(OC)c(OC)ccc3[nH]2)c1OC	u	9.2µM	23.1µM	u	n
O=C1OCCN1C(=O)[C@H]1[C@H](c2ccccc2)C(c2ccc(F)cc2)=NN1c1ccc(Br)cc1	9.2µM	n	23.1µM	n	n
CCC(=O)N(c1nnc(SCC(=O)c2ccc[nH]2)s1)C1CC1	n	n	n	u	11.6µM
Cc1cccc2sc(NNC(=O)c3ccc(S(=O)(=O)N4CCCC(C)C4)cc3)nc12 (configuration not stated)	u	5.17µM	7.31µM	u	n
COc1ccc2nc(NC(=S)N(C)C)sc2c1	n	21µM	n	u	3.3µM
CCCCC[C@@H]1C=C(C(=O)O)[C@H](c2ccc(Cl)c(Cl)c2)N1S(=O)(=O)c1ccc(C)cc1	u	n	n	n	n
CCOc1ccc(-c2nc3c(c(SCC(=O)N4CCCCC4)n2)Cc2cccc(OC)c2O3)cc1	x	n	x	x	n
